Source: PubChem BioAssay
Hits are enriched below; roughly 2.4% of the tested compounds scored in any of these assays.
D2 antagonist: HTS Assay for Allosteric Antagonists of the Human D2 Dopamine Receptor: Primary Screen for Antagonists; D(2) dopamine receptor (Homo sapiens), P14416; HEK293 TREx D2 cells, calcium flux, dopamine EC80; 2% of 340,000 active; inhibition, % at 10 µM; AID 485344, 2010; in the data active = inhibition above about 30%; inactive = below that, where a call was filed
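Dopamine at EC80 is the agonist stimulus; test compounds precede it by 180 s. Calcium flux read kinetically in a force-coupled, inducible HEK293 T-REx D2 cell line.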
D2 PAM-1: Beta-Arrestin HTS for Positive Allosteric Modulators of the Human D2 Dopamine Receptor: Potentiators. 0.23% of 360,000 active. DiscoveRx D2 beta-arrestin cells, luminescence, 90 min; 100% = 57 uM dopamine signal. potentiation, % (no concentration beside the values). AID 624464, 2012; in the data active = potentiation above about 50%; inconclusive = mostly about 30% to 49%
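PathHunter D2 cells, attached overnight at 37 deg C, received compound in DMSO plus dopamine at EC20 (50 nM final) for 90 min at 37 deg C. Beta-arrestin recruitment was read as luminescence after 1 h with detection reagent at ambient temperature.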
D2 PAM-2: HTS Assay for Positive Allosteric Modulators of the Human D2 Dopamine Receptor: Primary Screen for Potentiators | D(2) dopamine receptor (Homo sapiens), P14416 | HEK293 T-REx D2, calcium flux, EC20 dopamine potentiation | potentiation, % at 10 µM | 0.34% of 340,000 active | AID 485347, 2010;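 active = potentiation over 3 SD above the plate norm, cut at about 30% in these data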
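Potentiation of an EC20 dopamine calcium response is measured in a force-coupled, tetracycline-inducible Hek293 Trex D2 line. Compound-only kinetic reads over 180 s flag agonists before dopamine addition.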
D2 ag-1: Beta-Arrestin HTS for Positive Allosteric Modulators of the Human D2 Dopamine Receptor: Agonists | D(2) dopamine receptor (Homo sapiens), P14416 | DiscoveRx PathHunter D2 beta-arrestin, luminescence, 90 min; 100% = 57 uM dopamine signal | activation, % (test concentration not listed) | 0.084% of 360,000 active | AID 624465, 2012; in the data active = activation above about 40%; inconclusive = between about 15% and that limit
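DiscoveRx PathHunter D2 beta-arrestin cells (2,100/well) attached overnight, then compound-stimulated 90 min at 37 C in HBSS/10 mM HEPES/0.1% Tween-20 buffer; beta-galactosidase complementation read by luminescence after 1 h at ambient temperature. Dopamine 57 uM final (EC100) as control.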
D2 ag-2: HTS Assay for Allosteric Agonists of the Human D2 Dopamine Receptor: Primary Screen for Agonists; D(2) dopamine receptor (Homo sapiens), P14416; HEK293 T-REx D2 cells, calcium flux agonist mode; activation, % at 2 µM; 0.53% of 340,000 active; AID 485358, 2010;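 active = activation over 3 SD above normal in the single-dose calcium agonist read, cut at about 30% in these data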
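Agonism is scored from calcium flux in a force-coupled, inducible HEK293 cell line expressing D2, read kinetically for 180 s after compound addition against dopamine controls.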
B2AR arrestin: qHTS assay of beta-arrestin-biased ligands of beta2-adrenergic receptor. Beta-2 adrenergic receptor (Homo sapiens), P07550. beta-arrestin recruitment to beta2AR, cell-based reporter. Potency, µM (titrated, usually from 46.1 µM), hits mostly activators. 0.02% of 330,000 active. AID 492947, 2010; active = well fitted activation curve with a large enough effect; inconclusive = small, poorly fitted or top-dose-only effect; note: nearly all actives have a fitted effect of over 65% in size
Target sequence (P07550 whole entry, looked up): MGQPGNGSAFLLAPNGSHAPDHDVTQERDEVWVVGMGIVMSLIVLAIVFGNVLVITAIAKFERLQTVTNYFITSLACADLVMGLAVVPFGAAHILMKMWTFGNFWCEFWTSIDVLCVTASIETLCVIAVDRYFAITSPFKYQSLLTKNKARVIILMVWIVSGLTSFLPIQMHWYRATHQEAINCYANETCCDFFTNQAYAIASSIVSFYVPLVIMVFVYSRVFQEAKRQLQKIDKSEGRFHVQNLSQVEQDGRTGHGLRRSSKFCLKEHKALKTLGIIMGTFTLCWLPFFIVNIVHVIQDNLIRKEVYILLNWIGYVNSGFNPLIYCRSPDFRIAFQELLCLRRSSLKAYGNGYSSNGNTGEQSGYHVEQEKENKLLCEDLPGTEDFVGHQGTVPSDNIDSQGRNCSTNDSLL
Each line names hits and unclear results; the compound was inactive in the other large screens.

NC(=S)n1[nH]c(-c2ccc([N+](=O)[O-])cc2)c(N=Nc2ccc(Cl)cc2)c1=O	B2AR arrestin 15.8µM
CN(C(=O)Nc1ccccc1)C1CCCc2ccccc21 (centres undefined)	D2 antagonist 30
CC(OC(=O)Cn1c(C(F)(F)F)nc2ccccc21)C(N)=O (centres undefined)	D2 antagonist 39.9
CCCCNC(=O)OCC(CC)NC(=O)OC(C)C (centres undefined)	none
CCOC(=O)N1CCN(C(=O)C(=O)Nc2sc3c(c2C(N)=O)CC(C)(C)OC3)CC1	D2 antagonist 33
COc1ccc(NC(=O)c2ccc(NC(=O)CN3CCN(c4ccc(O)cc4)CC3)cc2)cc1	D2 ag-1 124 (no result: D2 antagonist, D2 PAM-2, D2 ag-2, B2AR arrestin)
Cc1cccc2cc(CN(CC(C)C)S(=O)(=O)c3ccccc3)c(=O)[nH]c12	none
Cc1ccc2nc(SCC(=O)NNC(=O)c3ccccc3)[nH]c2c1	none
N#C/C(=C\c1ccc(O)c(Br)c1)C(=O)NCc1ccccc1	D2 antagonist 69
COc1cc(C(C(=O)NC(C)(C)C)N(C(=O)CNC(=O)c2cccs2)c2ccccc2)cc(OC)c1OC (centres undefined)	none
COc1ccc(NC(C)=O)c([N+](=O)[O-])c1[N+](=O)[O-]	none (no result: D2 antagonist, D2 PAM-2, D2 ag-2, B2AR arrestin)
N#CC1=C(N)N2C(=C(C#N)C1c1ccc(Br)cc1)Nc1ccccc12 (centres undefined)	none
Cc1ccccc1-n1c(-c2ccncc2)n[nH]c1=S	none
CCN1CCN(C(=O)c2cc3c(s2)-c2ccccc2S(=O)(=O)C3)CC1	D2 antagonist 45
COc1ccc(-c2c(C)[nH]n3c(=O)c(Cc4ccccc4)c(C)nc23)cc1OC	D2 antagonist 35
c1ccc(-c2cc3c(ccc4nonc43)nn2)cc1	none
Cc1ccc(NC(=O)CS(=O)CC(=O)N(CC(=O)NC2CCCC2)c2cccc(C)c2C)cc1 (centres undefined)	D2 antagonist 55
C[C@H]1O[C@@H](O[C@H]2CC[C@@]3(C)C(CC[C@]4(C)C3C=C[C@]35OC[C@@]6(CCC(C)(C)C[C@H]63)[C@@H](O)C[C@]54C)[C@]2(C)CO)[C@H](O)[C@@H](O[C@@H]2O[C@H](CO)[C@@H](O)[C@H](O)[C@H]2O)[C@H]1O (some centres undefined)	none (no result: D2 antagonist, D2 PAM-2, D2 ag-2)
O=C(NCc1ccncc1)C(=O)NCC(c1ccco1)N1CCN(c2ccccc2F)CC1 (centres undefined)	D2 ag-2 34
COC(=O)CSc1nnc(NC(=O)C2CC(=O)N(c3ccc(F)cc3)C2)s1 (centres undefined)	none
N#C/C(=C/c1ccc(F)cc1)c1nnc(NC(=O)c2ccccc2)s1	none
CC(C)(C)NC(=O)C(c1ccc(O)cc1)N(C(=O)CCC(=O)Nc1nccs1)c1ccc(F)cc1 (centres undefined)	none (no result: D2 antagonist, D2 PAM-2, D2 ag-2)
O=C(NC1CCCC1)c1cc(-c2ccccc2O)on1	D2 antagonist 48
COc1ccc(C)cc1NS(=O)(=O)c1ccc2c3c(cccc13)C(=O)N2	none (no result: D2 antagonist, D2 PAM-1, D2 ag-1, B2AR arrestin)
Cn1ccnc1SCC(=O)Nc1ccc(Cl)cn1	D2 antagonist 31
Cc1cccc(N(CC(=O)NC2CCCC2)C(=O)CS(=O)CC(=O)Nc2ccc3c(c2)OCO3)c1C (centres undefined)	none
O=C(c1ccc(Cn2c(=S)[nH]c3ccccc3c2=O)cc1)N1CCN(c2ccccn2)CC1	D2 antagonist 32.8
CCN1/C(=C/C=C/c2sc3ccccc3[n+]2CC)Sc2ccccc21	none (no result: D2 antagonist, D2 PAM-2, D2 ag-2)
CCCCC1CCC(C(=O)N(CCCC)c2c(N)n(CCCC)c(=O)[nH]c2=O)CC1 (centres undefined)	none
OCCOCCN1CCN(C(c2ccccc2)c2ccc(Cl)cc2)CC1 (centres undefined)	D2 antagonist 72
O=C(CN1CCN(c2ccccc2O)CC1)Nc1ccc2c(c1)CCC2	D2 antagonist 67
O=c1[nH]c(/C=C/c2ccccn2)nc2ccccc12	D2 antagonist 37
CN(c1cccc(NS(=O)(=O)c2cccs2)c1)S(C)(=O)=O	D2 PAM-2 30.4
O=C(COC(=O)[C@@H]1CC(O)CN1S(=O)(=O)c1ccc(Cl)cc1)NC(=O)NCc1ccccc1 (some centres undefined)	none
Cc1ccc2[nH]c3c(N4CCN(Cc5ccccc5)CC4)ncnc3c2c1	D2 antagonist 39
CCN(CC)CCCNC(=O)CN1C(=O)CSc2ccc(S(=O)(=O)N3CCOCC3)cc21	none
CCOc1ccc(-c2cccc(NS(=O)(=O)c3cccc([N+](=O)[O-])c3)c2)nn1	none (no result: D2 antagonist, D2 PAM-2, D2 ag-2, B2AR arrestin)
COc1ccc(C2(C)NC(=O)N(CC(=O)Nc3cccnc3Cl)C2=O)cc1 (centres undefined)	none
CCN(CC)CCNC(=O)c1cc(Nc2ccc(OC)c(OC)c2)nc2ccccc12	D2 antagonist 43
O=C(NCc1ccccc1Cl)C1CCC(=O)N1Cc1ccc(F)cc1 (centres undefined)	none
COc1ccc(Cl)cc1S(=O)(=O)NC1CC(C)(C)NC(C)(C)C1	none (no result: D2 antagonist, D2 ag-2)
Cc1ccc(C(=O)NCCN2C3=NC[C@@H](Cc4ccccc4)N3C[C@H]2Cc2ccc(O)cc2)cc1Br	D2 antagonist 68
Cc1cc(C)cc(OCc2ccc(C(=O)NC3CCOC3=O)o2)c1 (centres undefined)	none (no result: D2 PAM-2)
COCC1CCN(C(=O)CCc2nnc(CCCCc3ccccc3)o2)CC1	none
O=C1CC(=O)c2c1cccc2[N+](=O)[O-]	none (no result: D2 PAM-1, D2 ag-1)
O=C(CSc1nnc(-c2ccncc2)s1)Nc1ccc(Cl)c(C(=O)O)c1	none (no result: D2 antagonist, D2 PAM-2, D2 ag-2)
Cc1ccc2nc(NC(=O)CSc3nc4c(c(=O)n3C)SC(C)C4)sc2c1 (centres undefined)	D2 PAM-2 32.0
N#Cc1ccc(CN2CCN(C(=O)c3ccc(S(=O)(=O)N4CCCCCC4)cc3)CC2)cc1	none (no result: D2 antagonist, D2 PAM-2, D2 ag-2)
C/C(=N\NC(=S)Nc1cc(S(=O)(=O)N2CCOCC2)ccc1Cl)c1ccc(N2CCOCC2)cc1	D2 antagonist 35
CC(C)N1CCN(S(=O)(=O)c2ccccc2)CC1	none
COc1ccc2c(c1)-c1ccccc1S(=O)(=O)N2C	D2 antagonist 34
COc1cc(NC(=O)C2CCN(S(=O)(=O)c3c(C)noc3/C=C/c3c(C)cc(C)cc3C)CC2)cc(OC)c1	none (no result: D2 antagonist, D2 PAM-1, D2 ag-1, B2AR arrestin)
COc1cc2c3nnc(-c4ccc(F)cc4)c-3cn(Cc3ccccc3)c2cc1OC	D2 ag-1 50.4
Cc1ccc(C#N)c(SCCN2CCCCC2)n1	D2 antagonist 34
CN(C)CCN(Cc1ccc(Cl)cc1)c1ccccn1	D2 antagonist 59.1
c1ccc(C(c2nnnn2Cc2ccco2)N2CCN(c3nc4ccccc4s3)CC2)cc1 (centres undefined)	D2 PAM-2 30
CCOC(=O)C1CCCN(C2=NC(=O)/C(=C/c3ccc(OC)c(OC)c3)S2)C1 (centres undefined)	none (no result: D2 antagonist, D2 PAM-2, D2 ag-2)
